From PubChem BioAssay (NCATS)
Values joined by “and” are separate entries in the source; they are usually repeats but may differ in a detail not shown here. Equal entries are not always repeated. A number with no mark means an inactive call. Results filed as inconclusive are left out. Active and inactive are the calls of the source. The call rests on the fitted dose curve; in most records, active means well fitted curve in the direction sought with a large enough effect; inconclusive means small, poorly fitted or top-dose-only effect, or another doubt; inactive means no such curve, though single readings can be large; an effect the other way counts as inactive or inconclusive.

Key:
[1] = P-glycoprotein substrates identified in KB-8-5-11 adenocarcinoma cell line, qHTS therapeutic library screen (AID 1346987); further: nearly all actives have a fitted effect of over 65% in size; further: potency means the concentration at half of the fitted maximal effect
Method in brief: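 Compounds are pinned in dose-response onto KB-8-5-11 cells (500 cells/well, colchicine-free medium) and left 72 h at 37 degree C. CellTiter-Glo luminescence then yields AC50 values.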

[2] = system: Zika virus NS2B-NS3 protease (linked construct); assay: Primary screen NINDS Rhodamine qHTS for Zika virus inhibitors (AID 1347160); further: nearly all actives have a fitted effect of over 55% in size
Method in brief: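 Rhodamine110-peptide cleavage (1.5 µM substrate) by 25 nM linked NS2B-NS3 enzyme at pH 8.0 (Tris, Tween 20), after 15 min RT preincubation with compounds; 15-min fluorescence change normalized to controls and Hill-fitted.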

[3] = biological target: Calcium and integrin-binding protein 1 (Homo sapiens) (UniProt Q99828); assay: Primary qHTS for Identification of Calcium Integrin Binding Protein 1 (CIB1) Competitor (AID 1508620);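 further: GST tagged CIB1 binding a fluorescein labelled alphaIIb integrin peptide tracer; top concentration of the series differs between compounds; on the % scale 0 is the no-effect control and ±100 the full control effect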
Chain of Calcium and integrin-binding protein 1 (Homo sapiens) (Q99828 whole entry, looked up): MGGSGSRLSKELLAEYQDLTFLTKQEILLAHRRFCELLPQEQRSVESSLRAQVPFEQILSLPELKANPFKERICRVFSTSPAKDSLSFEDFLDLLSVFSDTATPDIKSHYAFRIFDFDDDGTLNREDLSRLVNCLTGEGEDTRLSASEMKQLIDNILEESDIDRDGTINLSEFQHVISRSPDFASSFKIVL
Method in brief: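 CIB1-GST (1 uM final) and compound incubated 15 min at room temperature before adding FITC-alphaIIb peptide tracer (100 nM final). Competition for binding read by fluorescence polarization (ex 480, em 540) after another 15 min at room temperature.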

[4] = Primary qHTS for inhibitors of nuclear receptor binding SET domain protein 2 (NSD2) in an isogenic RCH-ACV NSD2 p.E1099K mutant (9B) (AID 1645876); further: nearly all actives have a fitted effect of over 70% in size; further: potency means the concentration at half of the fitted maximal effect
[5] = biological target: Phospholipid hydroperoxide glutathione peroxidase GPX4 (Homo sapiens) (UniProt P36969); assay: Primary qHTS Assay for Inhibitors of Recombinant Selenoprotein Glutathione Peroxidase 4 (GPX4) (AID 1845192); further: nearly all actives have a fitted effect of over 65% in size
Chain of Phospholipid hydroperoxide glutathione peroxidase GPX4 (Homo sapiens) (P36969 whole entry, looked up): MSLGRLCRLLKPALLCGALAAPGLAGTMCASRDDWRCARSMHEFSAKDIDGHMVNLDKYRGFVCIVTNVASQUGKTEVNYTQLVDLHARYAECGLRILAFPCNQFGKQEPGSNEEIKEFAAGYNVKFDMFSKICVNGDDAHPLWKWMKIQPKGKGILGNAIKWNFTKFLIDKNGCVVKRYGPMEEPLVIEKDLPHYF
Method in brief: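 NADPH consumption followed by fluorescence at 340/450 nm, t=0 and after 15 min at room temperature. Reaction started with cumene hydroperoxide (0.5 mM final) after 30 min compound–GPX4 preincubation; final 200 nM GPX4, 100 nM GR, 1 mM GSH, 0.5 mM NADPH.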

[6] = biological target: Luciferin 4-monooxygenase (Photinus pyralis) (UniProt P08659); assay: Primary firefly luciferase (FLuc) qHTS assay for identification of artifact compounds. (AID 1845220); conditions: outcome: dose series up to 54.1 µM unless noted; further: nearly all actives have a fitted effect of over 60% in size
Method in brief: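 FLuc 10 nM; luciferin 10 uM; ATP 10 uM; Tris-acetate pH 7.6, Mg-acetate 10 mM; 15 min RT preincubation; 5 min reaction; luminescence.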

[7] = system: Nanoluciferase (engineered Oplophorus gracilirostris luciferase); assay: Primary Nanoluciferase (NLuc) qHTS assay for identification of artifact compounds. (AID 1845222);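 further: NLuc secreted into diluted conditioned medium of S16 cells; 0% = DMSO and -100% = no enzyme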
Method in brief: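 NLuc from S16 cell medium (1:55) plus test compounds, 15 min, room temperature. Luminescence after Nano-Glo (1:100) addition, 5 min.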

[8] = Primary redox qHTS assay for identification of artifact compounds. (AID 1845223);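 further: 0% = DMSO and 100% = reference compound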
Method in brief: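 Redox-cycling detection via DTT (250 uM final) oxidation coupled to Amplex Red (25 uM)/HRP (250 mU/mL) in HBSS. 15 min preincubation plus 30 min after DTT, room temperature. Ex/Em 525/598 nm; 4-parameter Hill fit against DMSO and 10 uM DA3003.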

CRL-7250 = normal cell line; assay: Cytotoxic Profiling of Annotated Libraries Using Quantitative High-Throughput Screening (AID 1296008); conditions: Five cell lines viability, CellTiter-Glo ATP luminescence, 48-72 h; max response: active compounds read low; further: nearly all actives have a fitted effect of over 60% in size; further: potency means the concentration at half of the fitted maximal effect; on max response: on the % scale 0 is the no-effect control and ±100 the full control effect
Method in brief: (§1)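 Cytotoxicity was measured as CellTiter-Glo ATP luminescence, read after 10 min at room temperature. Compound treatment of the cells lasted 48 or 72 hr at 37 degrees Celsius in a qHTS format.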

HEK293 = assay: as above; conditions: Five cell lines viability, CellTiter-Glo ATP luminescence, 48-72 h; max response: active compounds read low
Method in brief: as §1

HaCat = assay: as above; conditions: Five cell lines viability, CellTiter-Glo ATP luminescence, 48-72 h; max response: active compounds read low
Method in brief: as §1

NIH3T3 = assay: as above; conditions: Five cell lines viability, CellTiter-Glo ATP luminescence, 48-72 h; max response: active compounds read low
Method in brief: as §1

C33A = assay: Primary qHTS to identify gynecologic anti-cancer compounds using libraries of approved drugs and bioactive compounds (AID 1345084); conditions: Gynecologic cancer cell panel viability, ATPlite luminescence, 48 h; series mostly up to 57.5 µM; further: nearly all actives have a fitted effect of over 55% in size; further: potency means the concentration at half of the fitted maximal effect
Method in brief: (§2)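 Measured: luminescence after ATPlite addition (15 min, RT). Exposure: 48 h, 37 C, 5% CO2.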

CASKI = assay: as above; conditions: Gynecologic cancer cell panel viability, ATPlite luminescence, 48 h; series mostly up to 57.5 µM
Method in brief: as §2

Es-2 = assay: as above; conditions: Gynecologic cancer cell panel viability, ATPlite luminescence, 48 h; series mostly up to 57.5 µM
Method in brief: as §2

Hek293T = assay: as above; conditions: Gynecologic cancer cell panel viability, ATPlite luminescence, 48 h, control line for the selectivity index; series mostly up to 57.5 µM
Method in brief: as §2

OV90 = assay: as above; conditions: Gynecologic cancer cell panel viability, ATPlite luminescence, 48 h; series mostly up to 57.5 µM
Method in brief: as §2

PA-1 = assay: as above; conditions: Gynecologic cancer cell panel viability, ATPlite luminescence, 48 h; series mostly up to 57.5 µM
Method in brief: as §2

Tov-21-G = assay: as above; conditions: Gynecologic cancer cell panel viability, ATPlite luminescence, 48 h; series mostly up to 57.5 µM
Method in brief: as §2

Tov112D = assay: as above; conditions: Gynecologic cancer cell panel viability, ATPlite luminescence, 48 h; series mostly up to 57.5 µM
Method in brief: as §2

CC(=O)OC[C@]12C[C@H](O)C(C)=C[C@H]1O[C@@H]1[C@H](O)[C@@H](OC(C)=O)[C@@]2(C)[C@]12CO2
Potency [1]: 0.0143 µM (active) | Potency [2]: inactive | Potency [3]: inactive | Potency [4]: 6.4 nM (active) | Potency [5]: inactive | outcome [6]: inactive | Potency [7]: inactive | Potency [8]: inactive | Potency (CRL-7250): 0.036 µM (active) | Potency (HEK293): 0.0081 µM (active) | Potency (HaCat): 0.0904 µM (active) | Potency (NIH3T3): 0.0453 µM (active) | Potency (C33A): 0.447 µM (active) | Potency (CASKI): 0.0316 µM (active) | Potency (Es-2): 0.199 µM (active) | Potency (Hek293T): 0.0891 µM (active) | Potency (OV90): 12.6 µM (active) | Potency (PA-1): 1.78 µM (active) | Potency (Tov-21-G): 0.178 µM (active) | Potency (Tov112D): 0.1 µM (active)

C=C1[C@@H](C)C2[C@H](Cc3ccccc3)NC(=O)[C@@]23C(/C=C/C[C@H](C)C[C@@](C)(O)/C=C/[C@@H]3OC(C)=O)[C@@H]1O (some centres undefined)
Potency [1]: 2.91 µM (active) | Potency [2]: inactive | Potency [3]: inactive | Potency [4]: 817 nM (active) | Potency [5]: inactive | outcome [6]: inactive | Potency [7]: inactive | Potency [8]: inactive | Potency (CRL-7250): 0.461 µM (active) | Potency (HEK293): 0.731 µM (active) | Potency (HaCat): 0.13 µM (active) | Potency (C33A): inactive | Potency (Es-2): inactive | Potency (Hek293T): inactive | Potency (PA-1): 3.98 µM (active)

CC[C@@]1(O)C(=O)OCc2c1cc1n(c2=O)Cc2cc3c(OC)cccc3nc2-1
Potency [1]: 0.805 µM (active) | Potency [2]: inactive | Potency [3]: inactive | Potency [4]: 7.1 nM (active) | Potency [5]: inactive | outcome [6]: inactive | Potency [7]: inactive | Potency (CRL-7250): 5.08 µM (active) | Potency (HEK293): 0.0508 µM (active) | Potency (HaCat): 0.114 µM (active) | Potency (C33A): 0.631 µM (active) | Potency (Hek293T): 1.58 µM (active) | Potency (OV90): 1.12 µM (active) | Potency (PA-1): 0.0891 µM (active) | Potency (Tov-21-G): 5.62 µM (active) | Potency (Tov112D): 0.224 µM (active)

Cc1sc2c(c1C)C(c1ccc(Cl)cc1)=N[C@@H](CC(N)=O)c1nnc(C)n1-2
Potency [2]: inactive | Potency [3]: inactive | Potency [4]: 64.9 nM (active) and 132 nM (active) | Potency [5]: inactive | outcome [6]: inactive | Potency [7]: inactive | Potency [8]: inactive | Potency (CRL-7250): 0.366 µM (active) | Potency (HEK293): 0.259 µM (active) | max response (HaCat): -29.9% | Potency (C33A): inactive | Potency (CASKI): inactive

Cc1ccccc1CN1CCC(N2CCC(n3c(=O)[nH]c4ccccc43)CC2)CC1
Potency [2]: inactive | Potency [3]: inactive | Potency [4]: inactive | Potency [5]: inactive | outcome [6]: inactive | Potency [7]: inactive | Potency [8]: inactive | Potency (CRL-7250): 7.31 µM (active) | Potency (HEK293): 6.51 µM (active) | max response (HaCat): 0.939% | outcome (NIH3T3): inactive | Potency (CASKI): inactive | Potency (Es-2): inactive | Potency (PA-1): inactive | Potency (Tov-21-G): inactive | Potency (Tov112D): inactive

CN[C@@H]1C[C@H]2O[C@@](C)([C@@H]1OC)n1c3ccccc3c3c4c(c5c6ccccc6n2c5c31)C(=O)NC4
Potency [1]: 0.058 µM (active) | Potency [3]: inactive | Potency [4]: 37.2 nM (active) | outcome [6]: inactive | Potency [7]: inactive | Potency [8]: inactive | Potency (CRL-7250): 0.0037 µM (active) | Potency (HEK293): 0.231 µM (active) | Potency (HaCat): 0.184 µM (active) | Potency (C33A): 1.26 µM (active) | Potency (CASKI): 0.251 µM (active) | Potency (Es-2): 0.631 µM (active) | Potency (Hek293T): 4.47 µM (active) | Potency (OV90): 0.316 µM (active) | Potency (PA-1): 0.251 µM (active) | Potency (Tov112D): 0.891 µM (active)

O=C(CC1NCCC[C@H]1O)Cn1cnc2cc(Br)c(Cl)cc2c1=O (some centres undefined)
Potency [1]: inactive | Potency [5]: inactive | max response (CRL-7250): -5.15% | max response (HEK293): -10.4% | max response (HaCat): -11.7% | max response (NIH3T3): -4.52%

CCCCN1[C@@H]2CC[C@H]1CC(OC(c1ccc(F)cc1)c1ccc(F)cc1)C2 (some centres undefined)
Potency [1]: 18.4 µM (active) | Potency [2]: inactive | Potency [3]: inactive | Potency [4]: 12900 nM (active) | Potency [5]: inactive | outcome [6]: inactive | Potency [7]: inactive | Potency [8]: inactive | max response (CRL-7250): -21.5% | Potency (HEK293): 23.1 µM (active) | max response (HaCat): -29% | Potency (C33A): 22.4 µM (active) | Potency (OV90): 12.6 µM (active) | Potency (PA-1): 14.1 µM (active) | Potency (Tov-21-G): inactive

C[C@@H]1CN(Cc2ccc(F)cc2)CCN1C(=O)COc1ccc(Cl)cc1NC(N)=O
Potency [2]: inactive | Potency [3]: inactive | Potency [5]: inactive | outcome [6]: inactive | Potency [7]: inactive | Potency [8]: inactive | Potency (CRL-7250): 0.731 µM (active) | Potency (HEK293): 1.3 µM (active) | max response (HaCat): -27% | Potency (C33A): 2.51 µM (active) | Potency (OV90): 8.91 µM (active) | Potency (Tov-21-G): inactive

C[C@H]1C/C=C/[C@H]2[C@@H]3O[C@]3(C)[C@@H](C)[C@H]3[C@H](Cc4ccccc4)NC(=O)[C@]32OC(=O)O/C=C/[C@@](C)(O)C1=O
Potency [1]: 2.24 µM (active) | Potency [2]: inactive | Potency [3]: inactive | Potency [4]: 632 nM (active) | Potency [5]: inactive | outcome [6]: inactive [at 25.7 µM] | Potency [7]: inactive | Potency [8]: inactive | Potency (CRL-7250): 0.632 µM (active) | Potency (HEK293): 0.399 µM (active) | Potency (HaCat): 0.796 µM (active) | Potency (C33A): inactive | Potency (CASKI): inactive | Potency (Es-2): inactive | Potency (OV90): inactive | Potency (PA-1): 2.51 µM (active) | Potency (Tov112D): 3.16 µM (active)

C[C@H]1CCC/C=C/C2C[C@H](O)C[C@H]2[C@H](O)/C=C/C(=O)O1 (some centres undefined)
Potency [1]: 0.184 µM (active) | Potency [2]: inactive | Potency [3]: inactive | Potency [4]: 163 nM (active) and 332 nM (active) | outcome [6]: inactive | Potency [7]: inactive | Potency [8]: inactive | Potency (CRL-7250): 0.0517 µM (active) | Potency (HEK293): 0.58 µM (active) | Potency (HaCat): 0.184 µM (active) | Potency (NIH3T3): 5.17 µM (active) | Potency (C33A): 0.631 µM (active) | Potency (CASKI): 1 µM (active) | Potency (Es-2): 0.316 µM (active) | Potency (Hek293T): 0.891 µM (active) | Potency (OV90): 0.316 µM (active) | Potency (PA-1): 0.316 µM (active) | Potency (Tov-21-G): 1 µM (active) | Potency (Tov112D): 0.891 µM (active)
